# Results filed as inconclusive are left out. A number with no mark means an inactive call. Active and inactive are the calls of the source. Calls follow the shape of the dose curve; as a rule, active = well fitted cell-killing curve with a large enough effect; inconclusive = small, poorly fitted or top-dose-only effect, or effect the other way; inactive = no such curve, though single readings can be large or run the other way. Positions of bridges follow the written chain, without caps; N, C: chain ends. Non-standard residues stand in square brackets, D forms with d. Residues, ends and D or L forms follow the SMILES beside them. ξ: configuration not given here. *: point of attachment. Octanoyl(6-Me) = CCC(C)CCCCC(=O)*; ξThr(3R) = C[C@@H](O)C(N)C(=O)O; dDab = NCC[C@@H](N)C(=O)O; Dab = NCC[C@H](N)C(=O)O; Nva = CCC[C@H](N)C(=O)O; Cbz = O=C(OCc1ccccc1)*
# How the values were obtained:
# [1] = Quantitative High-Throughput drug screen in 47 multiple myeloma cell lines against the NCATS MIPE library collection: MM1R_ATCC cell viability assay (AID 1918981); also: nearly all actives have a fitted effect of over 35% in size
# Procedure, shortened: (§1)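 MIPE 4.0 approved/investigational drugs; 500 cells/well; 48 h 37 °C humidified 5% CO2; CTG luminescence readout; DMSO = 100%, media = 0% viability.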
# [2] = Quantitative High-Throughput drug screen in 47 multiple myeloma cell lines against the NCATS MIPE library collection: LP1_DSMZ cell viability assay (AID 1918982); also: nearly all actives have a fitted effect of over 35% in size
# Procedure, shortened: as §1
# [3] = Quantitative High-Throughput drug screen in 47 multiple myeloma cell lines against the NCATS MIPE library collection: KMS28PE_JCRB cell viability assay (AID 1918983); also: nearly all actives have a fitted effect of over 35% in size
# Procedure, shortened: as §1
# [4] = Quantitative High-Throughput drug screen in 47 multiple myeloma cell lines against the NCATS MIPE library collection: KMS34_JCRB cell viability assay (AID 1918985); also: nearly all actives have a fitted effect of over 40% in size
# Procedure, shortened: as §1
# [5] = Quantitative High-Throughput drug screen in 47 multiple myeloma cell lines against the NCATS MIPE library collection: OCIMY7_PLB cell viability assay (AID 1918987); conditions: OCI-MY7 myeloma viability, CellTiter-Glo ATP, 48 h; viability (% of DMSO): at 45.8 µM (top of the series); also: nearly all actives have a fitted effect of over 65% in size
# Procedure, shortened: as §1
# [6] = Quantitative High-Throughput drug screen in 47 multiple myeloma cell lines against the NCATS MIPE library collection: SKMM1_PLB cell viability assay (AID 1919863); conditions: SKMM1 myeloma viability, CellTiter-Glo ATP, 48 h; viability: active compounds read low; also: nearly all actives have a fitted effect of over 35% in size
# Procedure, shortened: as §1
# [7] = Quantitative High-Throughput drug screen in 47 multiple myeloma cell lines against the NCATS MIPE library collection: XG1_PLB cell viability assay (AID 1919866); also: nearly all actives have a fitted effect of over 35% in size
# Procedure, shortened: as §1
# [8] = Quantitative High-Throughput drug screen in 47 multiple myeloma cell lines against the NCATS MIPE library collection: VP6_DJ cell viability assay (AID 1919867); also: nearly all actives have a fitted effect of over 40% in size;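 as to viability (% of DMSO): 100% = DMSO-only wells and 0% = wells with media alone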
# Procedure, shortened: as §1
# [9] = Quantitative High-Throughput drug screen in 47 multiple myeloma cell lines against the NCATS MIPE library collection: PE2_PLB cell viability assay (AID 1919869); also: nearly all actives have a fitted effect of over 35% in size
# Procedure, shortened: as §1
# [10] = Quantitative High-Throughput drug screen in 47 multiple myeloma cell lines against the NCATS MIPE library collection: PCM6_Riken cell viability assay (AID 1919870); also: nearly all actives have a fitted effect of over 30% in size
# Procedure, shortened: as §1
# [11] = Quantitative High-Throughput drug screen in 47 multiple myeloma cell lines against the NCATS MIPE library collection: RPMI8226_ATCC cell viability assay (AID 1919871); also: nearly all actives have a fitted effect of over 30% in size
# Procedure, shortened: as §1
# [12] = Quantitative High-Throughput drug screen in 47 multiple myeloma cell lines against the NCATS MIPE library collection: OPM2_DSMZ cell viability assay (AID 1919872); also: nearly all actives have a fitted effect of over 30% in size
# Procedure, shortened: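 Viability readout: CellTiter-Glo luminescence following 5 min room-temperature incubation with reagent. Prior exposure: 48 h, 37C, humidified 5% CO2, 500 cells per well.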
# [13] = Quantitative High-Throughput drug screen in 47 multiple myeloma cell lines against the NCATS MIPE library collection: KMS28BM_JCRB cell viability assay (AID 1919874); also: nearly all actives have a fitted effect of over 35% in size
# Procedure, shortened: as §1
# [14] = Quantitative High-Throughput drug screen in 47 multiple myeloma cell lines against the NCATS MIPE library collection: OCIMY5_PLB cell viability assay (AID 1918988); also: nearly all actives have a fitted effect of over 65% in size
# Procedure, shortened: as §1
# [15] = Quantitative High-Throughput drug screen in 47 multiple myeloma cell lines against the NCATS MIPE library collection: U266_ATCC cell viability assay (AID 1919864); also: nearly all actives have a fitted effect of over 35% in size;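 as to viability (% of DMSO control): 0% = media-only wells without cells and 100% = DMSO-only wells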
# Procedure, shortened: as §1
# [16] = Quantitative High-Throughput drug screen in 47 multiple myeloma cell lines against the NCATS MIPE library collection: XG6_PLB cell viability assay (AID 1919865); also: nearly all actives have a fitted effect of over 40% in size
# Procedure, shortened: as §1
# [17] = Quantitative High-Throughput drug screen in 47 multiple myeloma cell lines against the NCATS MIPE library collection: KMS11_JCRBsus cell viability assay (AID 1919873); also: nearly all actives have a fitted effect of over 50% in size
# Procedure, shortened: as §1
# [18] = Quantitative High-Throughput drug screen in 47 multiple myeloma cell lines against the NCATS MIPE library collection: OPM1_PLB cell viability assay (AID 1918989); also: nearly all actives have a fitted effect of over 40% in size
# Procedure, shortened: as §1
# [19] = Quantitative High-Throughput drug screen in 47 multiple myeloma cell lines against the NCATS MIPE library collection: UTMC2_PLB cell viability assay (AID 1919868); conditions: CellTiter-Glo ATP luminescence, 48 h; viability (% of DMSO control): at 45.8 µM (top of the series); also: nearly all actives have a fitted effect of over 55% in size;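 as to viability (% of DMSO control): 100% = DMSO-only wells and 0% = media-only wells without cells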
# Procedure, shortened: as §1
# Potency is read from the fitted curve at half-maximal effect.
SMILES,Potency [1],Potency [2],Potency [3],Potency [4],Potency [5],viability [6] [%],Potency [7],Potency [8],Potency [9],Potency [10],Potency [11],Potency [12],Potency [13],Potency [14],Potency [15],Potency [16],Potency [17],Potency [18],Potency [19],Potency [6]
CCC(C)CCCCC(=O)N[C@@H](CCN)C(=O)NC(C(=O)N[C@H](CCN)C(=O)N[C@@H]1CCNC(=O)C([C@@H](C)O)NC(=O)[C@@H](CCN)NC(=O)[C@@H](CCN)NC(=O)[C@@H](CC(C)C)NC(=O)[C@H](Cc2ccccc2)NC(=O)[C@H](CCN)NC1=O)[C@@H](C)O (stereo partly drawn) ({Octanoyl(6-Me)}-[Dab][ξThr(3R)][dDab][dDab][Dab]F[dL][dDab][dDab][ξThr(3R)]; lactam 4-C),inactive,inactive,inactive,inactive,inactive,110,inactive,inactive,inactive,inactive,inactive,inactive,inactive,–,–,–,–,–,–,–
O=C1c2c(O)cccc2[C@@H]([C@@H]2O[C@H](CO)[C@@H](O)[C@H](O)[C@H]2O)c2cc(CO)cc(O)c21,inactive,inactive,inactive,inactive,inactive,153,inactive,inactive,inactive,inactive,–,inactive,–,inactive,inactive,inactive,inactive,–,–,–
NC(=O)c1cccc(-c2cccc(OC(=O)NC3CCCCC3)c2)c1,inactive,inactive,inactive,–,inactive,110,–,inactive,inactive,inactive,inactive,–,inactive,29600 nM (active),inactive,inactive,inactive,inactive,inactive,–
CN1C(C(=O)Nc2ccccn2)=C(O)c2sc(Cl)cc2S1(=O)=O,18700 nM (active),4690 nM (active),4690 nM (active),2960 nM (active),1320 nM (active),–,1660 nM (active),3320 nM (active),3720 nM (active),2640 nM (active),–,inactive,inactive,2960 nM (active),–,2090 nM (active),–,–,–,–
C=CC1=C(C(=O)O)N2C(=O)[C@@H](NC(=O)C(=NO)c3csc(N)n3)[C@H]2SC1,inactive,inactive,inactive,inactive,–,–,inactive,–,inactive,11800 nM (active),inactive,inactive,inactive,inactive,–,inactive,–,inactive,–,–
CN[C@@H]1C[C@H]2O[C@@](C)([C@H]1OC)n1c3ccccc3c3c4c(c5c6ccccc6n2c5c31)C(=O)N[C@H]4O,372 nM (active),1050 nM (active),833 nM (active),372 nM (active),23.5 nM (active),–,148 nM (active),46.9 nM (active),118 nM (active),148 nM (active),2090 nM (active),1050 nM (active),469 nM (active),–,–,83.3 nM (active),264 nM (active),93.5 nM (active),148 nM (active),5900 nM (active)
COc1ccc(CCC(=O)c2c(O)cc(O[C@@H]3O[C@H](CO)[C@@H](O)[C@H](O)[C@@H]3O[C@@H]3O[C@@H](C)[C@H](O)[C@@H](O)[C@@H]3O)cc2O)cc1O,inactive,inactive,inactive,inactive,10500 nM (active),101,7430 nM (active),9350 nM (active),7430 nM (active),7430 nM (active),–,inactive,inactive,–,–,5260 nM (active),inactive,inactive,9350 nM (active),–
CCOC(=O)N1CCN([N+]([O-])=NOc2ccc([N+](=O)[O-])cc2[N+](=O)[O-])CC1,1180 nM (active),2640 nM (active),1320 nM (active),935 nM (active),526 nM (active),–,418 nM (active),2350 nM (active),1480 nM (active),743 nM (active),13200 nM (active),1050 nM (active),833 nM (active),–,2640 nM (active),2640 nM (active),332 nM (active),1180 nM (active),526 nM (active),6620 nM (active)
C=C1C(=CC=C2CCC[C@]3(C)[C@@H]([C@H](C)CCCC(C)(C)O)CC[C@@H]23)C[C@@H](O)C[C@@H]1O,18700 nM (active),20900 nM (active),33200 nM (active),–,6620 nM (active),–,5260 nM (active),5260 nM (active),13200 nM (active),7430 nM (active),–,–,1870 nM (active),3320 nM (active),4180 nM (active),3720 nM (active),9350 nM (active),5260 nM (active),5260 nM (active),–
CCC[C@@H](C=O)NC(=O)[C@H](CC(C)C)NC(=O)[C@H](CC(C)C)NC(=O)OCc1ccccc1 (Cbz-Leu-Leu-[Nva]-aldehyde),743 nM (active),1320 nM (active),662 nM (active),–,372 nM (active),–,372 nM (active),235 nM (active),418 nM (active),469 nM (active),1320 nM (active),–,–,935 nM (active),372 nM (active),264 nM (active),148 nM (active),590 nM (active),1480 nM (active),1870 nM (active)
COC(=O)C=CC(=O)OC,23500 nM (active),inactive,inactive,–,1320 nM (active),144,1320 nM (active),2640 nM (active),5260 nM (active),3320 nM (active),inactive,inactive,inactive,–,–,1320 nM (active),inactive,20900 nM (active),2350 nM (active),–
COc1cc(C(C)C)c(Oc2cnc(NC(CO)CO)nc2N)cc1I,2640 nM (active),inactive,inactive,–,–,122,inactive,–,7430 nM (active),inactive,–,inactive,inactive,1480 nM (active),1480 nM (active),–,inactive,1660 nM (active),–,–
CC(C)(O)[C@H]1CC[C@@](C)([C@H]2[C@@H](O)C[C@@]3(C)[C@@H]4C[C@H](O[C@@H]5O[C@H](CO)[C@@H](O)[C@H](O)[C@@H]5O)[C@H]5C(C)(C)[C@@H](O[C@@H]6OC[C@@H](O)[C@H](O)[C@@H]6O)CC[C@@]56C[C@@]46CC[C@]23C)O1,inactive,inactive,inactive,–,inactive,–,–,–,–,inactive,inactive,inactive,inactive,–,inactive,–,inactive,–,inactive,–
CS(=O)(=O)N1CCc2c(-c3cnc(N)nc3)nc(N3CCOCC3)nc21,209 nM (active),33.2 nM (active),118 nM (active),833 nM (active),–,–,372 nM (active),418 nM (active),296 nM (active),5260 nM (active),–,1050 nM (active),–,332 nM (active),296 nM (active),743 nM (active),–,–,–,–
Cc1ccc2nc(NCCN)c3ncc(C)n3c2c1,3320 nM (active),2640 nM (active),4180 nM (active),8330 nM (active),6620 nM (active),–,2350 nM (active),5260 nM (active),9350 nM (active),2640 nM (active),6620 nM (active),11800 nM (active),6620 nM (active),1320 nM (active),3720 nM (active),1870 nM (active),3720 nM (active),–,4690 nM (active),4690 nM (active)
C[C@@H]1[C@H](C)CC[C@]2(C(=O)O)CC[C@]3(C)C(=CC[C@@H]4[C@@]5(C)C[C@@H](O)[C@H](O)[C@@](C)(CO)[C@H]5CC[C@]43C)[C@@H]12,inactive,inactive,inactive,inactive,–,–,inactive,inactive,inactive,inactive,–,inactive,inactive,inactive,–,inactive,inactive,inactive,inactive,–
CC[C@H](CC[C@@H](C)[C@H]1CC[C@H]2[C@@H]3CC=C4C[C@@H](O)CC[C@]4(C)[C@@H]3CC[C@]12C)C(C)C,inactive,inactive,inactive,inactive,–,106,inactive,–,inactive,inactive,inactive,inactive,inactive,inactive,inactive,inactive,inactive,inactive,–,–
CCOC(=O)C=C[C@H](C[C@@H]1CCNC1=O)NC(=O)[C@@H](CC(=O)[C@@H](NC(=O)c1cc(C)on1)C(C)C)Cc1ccc(F)cc1,inactive,inactive,inactive,inactive,–,138,inactive,–,inactive,inactive,inactive,inactive,–,inactive,–,–,inactive,–,–,–
C[C@H]1C[C@H]2[C@@H]3CCC4=CC(=O)C=C[C@]4(C)[C@@H]3C(=O)C[C@]2(C)[C@@]1(O)C(=O)CO,inactive,inactive,inactive,–,–,–,–,6620 nM (active),inactive,inactive,inactive,inactive,–,inactive,–,inactive,inactive,inactive,–,–
CS[C@H]1SC[C@@H]2C(=O)N(C)[C@H](C(C)C)C(=O)OC[C@H](NC(=O)c3cnc4ccccc4n3)C(=O)N[C@H](C)C(=O)N(C)[C@@H]1C(=O)N(C)[C@H](C(C)C)C(=O)OC[C@H](NC(=O)c1cnc3ccccc3n1)C(=O)N[C@H](C)C(=O)N2C,1.9 nM (active),6.6 nM (active),3 nM (active),4.7 nM (active),41.8 nM (active),–,7.4 nM (active),1 nM (active),1 nM (active),1 nM (active),10.5 nM (active),8.3 nM (active),1.7 nM (active),2.1 nM (active),6.6 nM (active),1 nM (active),3.3 nM (active),–,1 nM (active),9.3 nM (active)

# Reference: PubChem BioAssay (NCATS)
